In the supplement of paper PMC11732987, “Enantioselective OTUD7B fragment discovery through chemoproteomics screening and high-throughput optimisation” (Communications Chemistry, 2025):

What was measured:
Experiment in all cases: log2 ratio of Biotin-Ahx-Ub-VS probe labelling (fragment/DMSO); higher = less target engagement (more negative = stronger competition), active = hit call of the paper (q ≤ 0.05, log2 ratio ≤ -1)
Conditions in all cases: compound concentration: 200 uM; treatment time: 3 h
USP19 = biological target: T1, USP19 (UniProt O94966)
T1 sequence (whole entry): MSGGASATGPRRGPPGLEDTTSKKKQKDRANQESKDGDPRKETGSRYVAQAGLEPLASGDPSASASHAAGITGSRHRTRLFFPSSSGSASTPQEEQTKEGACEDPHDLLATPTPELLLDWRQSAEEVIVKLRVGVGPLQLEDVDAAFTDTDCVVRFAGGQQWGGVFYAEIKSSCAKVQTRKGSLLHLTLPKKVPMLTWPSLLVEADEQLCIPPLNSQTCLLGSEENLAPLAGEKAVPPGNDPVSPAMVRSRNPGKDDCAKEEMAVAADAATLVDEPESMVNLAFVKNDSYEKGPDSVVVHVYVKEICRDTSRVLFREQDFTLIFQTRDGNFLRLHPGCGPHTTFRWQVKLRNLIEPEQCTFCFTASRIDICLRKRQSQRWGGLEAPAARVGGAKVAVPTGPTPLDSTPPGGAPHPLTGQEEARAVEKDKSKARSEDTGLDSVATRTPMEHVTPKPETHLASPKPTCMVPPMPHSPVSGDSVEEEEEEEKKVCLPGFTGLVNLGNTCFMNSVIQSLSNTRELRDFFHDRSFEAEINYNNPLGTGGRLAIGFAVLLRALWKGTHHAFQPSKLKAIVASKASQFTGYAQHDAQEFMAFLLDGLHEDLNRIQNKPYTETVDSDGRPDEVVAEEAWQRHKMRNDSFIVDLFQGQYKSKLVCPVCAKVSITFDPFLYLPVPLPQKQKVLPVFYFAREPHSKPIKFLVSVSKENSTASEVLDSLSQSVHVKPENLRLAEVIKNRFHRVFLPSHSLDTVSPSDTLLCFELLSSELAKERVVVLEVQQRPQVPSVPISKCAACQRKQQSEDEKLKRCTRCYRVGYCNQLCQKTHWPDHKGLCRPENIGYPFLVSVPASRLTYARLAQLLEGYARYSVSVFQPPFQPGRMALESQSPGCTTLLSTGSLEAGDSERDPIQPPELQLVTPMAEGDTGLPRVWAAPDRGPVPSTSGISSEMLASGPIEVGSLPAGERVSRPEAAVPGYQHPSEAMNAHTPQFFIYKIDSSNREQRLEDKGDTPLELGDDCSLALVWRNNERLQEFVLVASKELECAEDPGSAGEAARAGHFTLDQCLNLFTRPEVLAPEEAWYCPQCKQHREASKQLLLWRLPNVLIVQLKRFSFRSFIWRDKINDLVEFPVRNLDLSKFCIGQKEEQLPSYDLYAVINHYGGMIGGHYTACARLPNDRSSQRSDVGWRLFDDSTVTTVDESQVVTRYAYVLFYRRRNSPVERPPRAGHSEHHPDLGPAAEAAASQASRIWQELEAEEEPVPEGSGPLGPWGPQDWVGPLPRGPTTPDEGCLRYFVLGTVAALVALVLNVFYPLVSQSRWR
Method in brief: (§1)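 Global-median-normalised Spectronaut label-free quantities were compared by unpaired t-test, and values are average log2 ratios of fragment over vehicle. Only proteins with ≥2 unique peptides were used. HEK293T lysate (495 µg per sample) was treated in triplicate with fragment at 200 µM or vehicle for 3 h and then with Biotin-Ahx-Ub-VS at 0.5 µM final for 1 h. Labelled DUBs were then NeutrAvidin-enriched, digested with LysC and trypsin, and run by diaPASEF LC-MS/MS.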

USP22 = biological target: T2, USP22 (UniProt Q9UPT9)
T2 sequence (whole entry): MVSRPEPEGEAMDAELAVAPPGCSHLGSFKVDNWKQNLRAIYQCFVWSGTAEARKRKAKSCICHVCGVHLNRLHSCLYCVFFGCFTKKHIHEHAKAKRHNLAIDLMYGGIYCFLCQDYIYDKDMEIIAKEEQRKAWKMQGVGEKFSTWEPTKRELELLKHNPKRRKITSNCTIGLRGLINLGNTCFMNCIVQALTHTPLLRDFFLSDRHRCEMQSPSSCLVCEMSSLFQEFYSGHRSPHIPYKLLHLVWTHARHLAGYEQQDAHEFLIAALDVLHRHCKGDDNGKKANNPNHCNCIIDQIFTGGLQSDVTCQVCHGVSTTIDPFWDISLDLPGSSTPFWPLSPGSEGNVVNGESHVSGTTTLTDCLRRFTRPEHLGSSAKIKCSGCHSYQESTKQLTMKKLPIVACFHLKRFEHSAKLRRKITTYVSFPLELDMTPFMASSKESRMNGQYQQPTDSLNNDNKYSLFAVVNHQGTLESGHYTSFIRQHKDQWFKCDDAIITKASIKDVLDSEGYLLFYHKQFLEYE
Method in brief: as §1

USP24 = USP24 (UniProt Q9UPU5)
Method in brief: as §1

USP25 = biological target: T3, USP25 (UniProt Q9UHP3)
T3 sequence (whole entry): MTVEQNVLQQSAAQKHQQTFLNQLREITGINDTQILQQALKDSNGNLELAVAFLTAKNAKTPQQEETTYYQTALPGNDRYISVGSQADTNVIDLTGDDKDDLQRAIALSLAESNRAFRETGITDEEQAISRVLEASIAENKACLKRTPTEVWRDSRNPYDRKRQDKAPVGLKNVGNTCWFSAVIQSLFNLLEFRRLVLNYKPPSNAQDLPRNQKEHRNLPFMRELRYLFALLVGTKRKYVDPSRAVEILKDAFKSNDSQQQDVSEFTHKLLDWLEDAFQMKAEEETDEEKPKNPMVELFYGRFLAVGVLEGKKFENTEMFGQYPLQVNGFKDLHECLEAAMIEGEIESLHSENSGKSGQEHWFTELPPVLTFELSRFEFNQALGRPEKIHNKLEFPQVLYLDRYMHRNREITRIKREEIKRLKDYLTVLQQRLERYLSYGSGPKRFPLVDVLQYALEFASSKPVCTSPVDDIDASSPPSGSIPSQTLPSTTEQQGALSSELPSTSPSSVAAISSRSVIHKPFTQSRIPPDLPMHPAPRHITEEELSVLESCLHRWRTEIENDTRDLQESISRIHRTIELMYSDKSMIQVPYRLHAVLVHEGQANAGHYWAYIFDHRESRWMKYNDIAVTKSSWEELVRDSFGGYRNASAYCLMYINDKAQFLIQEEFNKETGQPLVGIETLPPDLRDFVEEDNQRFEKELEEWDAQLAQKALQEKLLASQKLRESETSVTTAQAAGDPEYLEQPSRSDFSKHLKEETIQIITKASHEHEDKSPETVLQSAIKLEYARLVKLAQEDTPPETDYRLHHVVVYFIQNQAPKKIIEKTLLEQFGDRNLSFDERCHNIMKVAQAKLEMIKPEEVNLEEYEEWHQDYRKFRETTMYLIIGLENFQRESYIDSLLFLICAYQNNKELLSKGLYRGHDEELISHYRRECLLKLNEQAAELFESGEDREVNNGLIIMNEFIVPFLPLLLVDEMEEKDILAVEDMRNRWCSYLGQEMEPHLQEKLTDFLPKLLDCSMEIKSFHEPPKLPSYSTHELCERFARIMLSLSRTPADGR
Method in brief: as §1

USP28 = biological target: T4, USP28 (UniProt Q96RU2)
T4 sequence (whole entry): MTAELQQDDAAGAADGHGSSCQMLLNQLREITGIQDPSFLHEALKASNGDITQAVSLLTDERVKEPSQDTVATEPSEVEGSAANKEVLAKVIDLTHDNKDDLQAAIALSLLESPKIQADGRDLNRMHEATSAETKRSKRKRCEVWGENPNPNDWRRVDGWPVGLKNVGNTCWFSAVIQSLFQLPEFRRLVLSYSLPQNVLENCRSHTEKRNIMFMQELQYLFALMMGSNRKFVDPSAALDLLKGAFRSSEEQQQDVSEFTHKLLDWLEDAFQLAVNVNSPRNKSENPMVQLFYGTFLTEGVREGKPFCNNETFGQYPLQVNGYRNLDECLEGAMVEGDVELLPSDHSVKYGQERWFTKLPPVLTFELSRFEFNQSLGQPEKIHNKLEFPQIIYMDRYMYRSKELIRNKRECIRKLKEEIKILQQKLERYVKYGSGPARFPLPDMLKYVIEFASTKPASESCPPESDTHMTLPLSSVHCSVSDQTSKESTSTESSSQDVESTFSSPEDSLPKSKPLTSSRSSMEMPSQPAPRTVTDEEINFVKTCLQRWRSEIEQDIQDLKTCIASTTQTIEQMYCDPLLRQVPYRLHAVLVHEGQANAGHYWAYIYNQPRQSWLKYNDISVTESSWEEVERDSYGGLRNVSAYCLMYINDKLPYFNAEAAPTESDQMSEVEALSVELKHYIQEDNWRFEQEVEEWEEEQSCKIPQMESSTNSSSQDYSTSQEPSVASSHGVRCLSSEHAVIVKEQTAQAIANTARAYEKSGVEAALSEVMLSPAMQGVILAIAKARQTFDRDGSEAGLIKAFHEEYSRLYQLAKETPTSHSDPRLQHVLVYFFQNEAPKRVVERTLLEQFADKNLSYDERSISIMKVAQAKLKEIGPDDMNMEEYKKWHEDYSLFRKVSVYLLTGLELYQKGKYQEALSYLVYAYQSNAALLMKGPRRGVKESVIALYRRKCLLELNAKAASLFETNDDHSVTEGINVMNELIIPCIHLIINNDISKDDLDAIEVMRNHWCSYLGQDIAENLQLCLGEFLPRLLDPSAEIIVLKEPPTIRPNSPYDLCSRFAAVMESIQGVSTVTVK
Method in brief: as §1

Measured: log2 ratio of Biotin-Ahx-Ub-VS probe labelling

USP24, sequence (Q9UPU5 whole entry): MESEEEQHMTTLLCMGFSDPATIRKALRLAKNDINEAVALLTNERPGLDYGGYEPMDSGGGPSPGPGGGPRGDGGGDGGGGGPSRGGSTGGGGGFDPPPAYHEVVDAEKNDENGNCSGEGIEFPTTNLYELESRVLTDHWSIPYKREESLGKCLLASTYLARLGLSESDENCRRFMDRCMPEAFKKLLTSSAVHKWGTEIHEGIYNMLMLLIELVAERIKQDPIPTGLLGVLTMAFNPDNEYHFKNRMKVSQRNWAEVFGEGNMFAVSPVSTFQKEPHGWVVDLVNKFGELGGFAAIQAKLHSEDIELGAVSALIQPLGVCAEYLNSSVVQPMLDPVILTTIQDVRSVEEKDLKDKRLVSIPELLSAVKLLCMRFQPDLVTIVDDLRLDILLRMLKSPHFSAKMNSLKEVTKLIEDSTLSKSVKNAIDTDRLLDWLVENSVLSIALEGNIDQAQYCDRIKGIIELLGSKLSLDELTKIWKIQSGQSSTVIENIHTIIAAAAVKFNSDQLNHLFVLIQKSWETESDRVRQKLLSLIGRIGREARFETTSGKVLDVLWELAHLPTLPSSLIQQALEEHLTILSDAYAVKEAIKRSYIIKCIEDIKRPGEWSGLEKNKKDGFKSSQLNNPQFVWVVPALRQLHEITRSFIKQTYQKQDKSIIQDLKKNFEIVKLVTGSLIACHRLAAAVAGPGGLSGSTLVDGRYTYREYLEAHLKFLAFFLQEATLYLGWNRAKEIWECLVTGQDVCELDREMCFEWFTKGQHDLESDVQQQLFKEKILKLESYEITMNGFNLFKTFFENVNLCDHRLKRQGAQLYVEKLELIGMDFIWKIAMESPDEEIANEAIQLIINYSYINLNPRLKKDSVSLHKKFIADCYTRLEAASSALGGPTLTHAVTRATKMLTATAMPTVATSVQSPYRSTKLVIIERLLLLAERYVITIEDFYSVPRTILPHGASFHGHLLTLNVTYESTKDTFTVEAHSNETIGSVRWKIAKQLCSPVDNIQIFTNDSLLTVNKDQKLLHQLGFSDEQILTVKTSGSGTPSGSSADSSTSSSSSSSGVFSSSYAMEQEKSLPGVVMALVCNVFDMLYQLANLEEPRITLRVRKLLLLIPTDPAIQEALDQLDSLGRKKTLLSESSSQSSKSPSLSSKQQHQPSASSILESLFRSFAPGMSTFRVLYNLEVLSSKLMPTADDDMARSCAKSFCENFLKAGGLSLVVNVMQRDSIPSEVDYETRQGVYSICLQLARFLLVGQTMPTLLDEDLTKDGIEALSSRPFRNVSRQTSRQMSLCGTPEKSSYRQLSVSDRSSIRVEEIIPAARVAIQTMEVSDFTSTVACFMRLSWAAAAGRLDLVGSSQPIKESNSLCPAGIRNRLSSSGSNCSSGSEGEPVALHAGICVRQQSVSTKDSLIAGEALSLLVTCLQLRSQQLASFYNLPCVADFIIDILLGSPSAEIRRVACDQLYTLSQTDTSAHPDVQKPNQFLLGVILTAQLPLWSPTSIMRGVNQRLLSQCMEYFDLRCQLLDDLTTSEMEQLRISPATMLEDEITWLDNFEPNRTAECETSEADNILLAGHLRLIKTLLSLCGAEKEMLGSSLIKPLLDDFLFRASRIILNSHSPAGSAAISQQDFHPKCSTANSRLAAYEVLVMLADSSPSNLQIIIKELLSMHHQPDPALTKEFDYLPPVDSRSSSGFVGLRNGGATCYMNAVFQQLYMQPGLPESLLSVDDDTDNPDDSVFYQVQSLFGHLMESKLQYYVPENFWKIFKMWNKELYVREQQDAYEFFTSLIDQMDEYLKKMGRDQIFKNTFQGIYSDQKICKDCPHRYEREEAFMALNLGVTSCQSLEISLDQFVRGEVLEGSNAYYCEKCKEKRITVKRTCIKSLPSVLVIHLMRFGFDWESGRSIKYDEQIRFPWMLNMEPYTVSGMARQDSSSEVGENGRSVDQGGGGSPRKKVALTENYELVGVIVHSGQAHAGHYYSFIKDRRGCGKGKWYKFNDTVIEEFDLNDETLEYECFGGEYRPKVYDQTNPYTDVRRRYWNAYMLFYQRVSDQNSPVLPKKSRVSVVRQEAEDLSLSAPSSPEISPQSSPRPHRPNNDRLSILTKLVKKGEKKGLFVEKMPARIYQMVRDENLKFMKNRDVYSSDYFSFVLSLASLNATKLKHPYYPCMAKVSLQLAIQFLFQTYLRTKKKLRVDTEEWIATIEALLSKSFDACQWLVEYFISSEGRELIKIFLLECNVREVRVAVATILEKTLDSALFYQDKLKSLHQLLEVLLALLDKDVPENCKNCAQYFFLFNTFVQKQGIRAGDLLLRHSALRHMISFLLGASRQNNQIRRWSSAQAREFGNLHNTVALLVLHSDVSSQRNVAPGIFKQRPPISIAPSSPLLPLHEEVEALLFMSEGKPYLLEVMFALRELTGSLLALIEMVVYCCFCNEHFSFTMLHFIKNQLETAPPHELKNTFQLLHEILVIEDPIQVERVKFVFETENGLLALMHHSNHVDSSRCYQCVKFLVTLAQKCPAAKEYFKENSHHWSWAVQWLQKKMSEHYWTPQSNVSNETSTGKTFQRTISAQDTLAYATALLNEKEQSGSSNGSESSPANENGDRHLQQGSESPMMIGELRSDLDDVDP

Cc1cccc2nc(CCNC(=O)CCl)cn12.Cl
inactive: USP19 -0.242 | USP22 0.075 | USP24 -0.429 | USP25 -0.267 | USP28 -0.53
